Where “and” joins values, the source holds several entries; their conditions need not be identical. Equal values may be shown once. Results filed as inconclusive are left out. Entries that show only a call come without a potency. Calls of active or inactive are those of the source. Unless noted, calls come from the whole dose curve; as a rule, active = well fitted curve in the direction sought with a large enough effect; inconclusive = small, poorly fitted or top-dose-only effect, or another doubt; inactive = no such curve, though single readings can be large; an effect the other way counts as inactive or inconclusive.
Key:
[1] = qHTS Assay for Lipid Storage Modulators (AID 1519; calls by dose curve); settings: Drosophila S3 cells, BODIPY lipid droplet/cell ratio, laser cytometry, cells loaded with oleic acid
Outline: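 Cells seeded at 5,000 per well were treated with compounds over a concentration series and loaded with oleic acid (400 uM, as added). Lipid droplet fluorescence (488 nm excitation, 500-530 nm channel) was read by laser-scanning cytometry and normalized to 20 uM Triacsin C.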

[2] = molecular target: DNA repair nuclease/redox regulator APEX1 (Homo sapiens) (UniProt P27695); test: qHTS Validation Assay for Inhibitors of the Human Apurinic/apyrimidinic Endonuclease 1 (APE1) (AID 1705; note: potency is the fitted concentration of half-maximal effect;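 for activity change, negative = inhibition: TAMRA fluorescence gain over two minutes as APE1 cuts a quenched THF abasic duplex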); settings: purified APE1 endonuclease activity, fluorescence, titration; series mostly up to 57.1 µM
Sequence of DNA repair nuclease/redox regulator APEX1 (Homo sapiens) (P27695 whole entry, looked up): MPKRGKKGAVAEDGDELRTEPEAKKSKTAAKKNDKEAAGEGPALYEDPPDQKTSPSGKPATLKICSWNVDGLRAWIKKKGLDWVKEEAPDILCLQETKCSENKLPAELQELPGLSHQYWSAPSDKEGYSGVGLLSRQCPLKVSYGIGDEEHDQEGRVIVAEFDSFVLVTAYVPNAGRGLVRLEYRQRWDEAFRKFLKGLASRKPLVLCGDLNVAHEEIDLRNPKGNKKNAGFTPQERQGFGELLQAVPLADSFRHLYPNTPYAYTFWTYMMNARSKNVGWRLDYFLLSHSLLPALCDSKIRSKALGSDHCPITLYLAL
Outline: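 Read-out: TAMRA fluorescence (525 nm ex, 598 nm em) from cleavage of a quenched THF abasic-site duplex, 50 nM final; activity taken as intensity change between third and first of three reads 60 s apart.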

[3] = molecular target: Endonuclease 4 (Escherichia coli (strain K12)) (UniProt P0A6C1); test: Counterscreen for APE1 Inhibitors: qHTS Validation Assay for Inhibitors of Endonuclease IV (AID 1708); settings: E. coli endonuclease IV, DNA cleavage fluorescence; series mostly up to 57.1 µM
Outline: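 Incision of a double-stranded 50 nM TAMRA/BHQ-2 abasic substrate was followed kinetically (525/598 nm, reads every 60 s) after 15 min enzyme–compound preincubation with 2 nM EndoIV in pH 7.5 Tris buffer with MgCl2, DTT and Tween-20; concentration-response format.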

[4] = qHTS for differential inhibitors of proliferation of Plasmodium falciparum line 7G8 (AID 1815); settings: Plasmodium falciparum 7G8 proliferation inhibition; series mostly up to 28.7 µM;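 note: parasite growth measured after three days of incubation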; note: potency is the fitted concentration of half-maximal effect
[5] = qHTS for differential inhibitors of proliferation of Plasmodium falciparum line GB4 (AID 1816); settings: Potency: Plasmodium falciparum GB4 proliferation inhibition; series mostly up to 28.7 µM;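 note: parasite growth measured after 72 h incubation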; note: potency is the fitted concentration of half-maximal effect
[6] = qHTS for differential inhibitors of proliferation of Plasmodium falciparum line 3D7 (AID 1876); note: potency is the fitted concentration of half-maximal effect; settings: P. falciparum 3D7 proliferation inhibition; series mostly up to 28.7 µM
[7] = qHTS for differential inhibitors of proliferation of Plasmodium falciparum line D10 (AID 1877); settings: series mostly up to 28.7 µM;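 note: parasites grown with compound for 72 h before DNA staining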; note: potency is the fitted concentration of half-maximal effect
[8] = qHTS for differential inhibitors of proliferation of Plasmodium falciparum line W2 (AID 1883); settings: Potency: Plasmodium falciparum W2 proliferation inhibition; series mostly up to 28.7 µM;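 note: parasites grown with compound for 72 h before lysis and staining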; note: potency is the fitted concentration of half-maximal effect
[9] = qHTS for differential inhibitors of proliferation of Plasmodium falciparum line HB3 (AID 1886); settings: Potency: Plasmodium falciparum HB3 proliferation inhibition; series mostly up to 28.7 µM;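 note: parasites grown with compound for 72 h before SYBR Green readout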; note: potency is the fitted concentration of half-maximal effect
[10] = molecular target: Ferritin light chain (Equus caballus) (UniProt P02791); test: qHTS Validation Assay for Identification of Novel General Anesthetics (AID 2323); settings: horse apoferritin, anesthetic-site fluorescent probe displacement; series mostly up to 76.9 µM
Sequence of Ferritin light chain (Equus caballus) (P02791 2-175 limits assumed): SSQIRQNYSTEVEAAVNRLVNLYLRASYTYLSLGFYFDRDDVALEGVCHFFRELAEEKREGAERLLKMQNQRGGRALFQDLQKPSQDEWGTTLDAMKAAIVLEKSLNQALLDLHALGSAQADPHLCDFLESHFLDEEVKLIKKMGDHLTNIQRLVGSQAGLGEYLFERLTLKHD
Outline: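 10 uM horse-spleen apoferritin + 1-AMA (50% saturated, PBS); cpd pin-transferred, 10 min RT. Ex 380/Em 535 nm endpoint. Activity normalized between free 1-AMA and 1-AMA/apoferritin; 4-parameter Hill fit of concentration-response.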

[11] = molecular target: ATP-dependent DNA helicase Q1 (Homo sapiens) (UniProt P46063); test: qHTS Validation Assay for Inhibitors of RecQ-Like Dna Helicase 1 (RECQ1) (AID 2353); settings: recombinant RECQ1 helicase DNA unwinding assay; series mostly up to 25.6 µM
Sequence of ATP-dependent DNA helicase Q1 (Homo sapiens) (P46063 whole entry, looked up): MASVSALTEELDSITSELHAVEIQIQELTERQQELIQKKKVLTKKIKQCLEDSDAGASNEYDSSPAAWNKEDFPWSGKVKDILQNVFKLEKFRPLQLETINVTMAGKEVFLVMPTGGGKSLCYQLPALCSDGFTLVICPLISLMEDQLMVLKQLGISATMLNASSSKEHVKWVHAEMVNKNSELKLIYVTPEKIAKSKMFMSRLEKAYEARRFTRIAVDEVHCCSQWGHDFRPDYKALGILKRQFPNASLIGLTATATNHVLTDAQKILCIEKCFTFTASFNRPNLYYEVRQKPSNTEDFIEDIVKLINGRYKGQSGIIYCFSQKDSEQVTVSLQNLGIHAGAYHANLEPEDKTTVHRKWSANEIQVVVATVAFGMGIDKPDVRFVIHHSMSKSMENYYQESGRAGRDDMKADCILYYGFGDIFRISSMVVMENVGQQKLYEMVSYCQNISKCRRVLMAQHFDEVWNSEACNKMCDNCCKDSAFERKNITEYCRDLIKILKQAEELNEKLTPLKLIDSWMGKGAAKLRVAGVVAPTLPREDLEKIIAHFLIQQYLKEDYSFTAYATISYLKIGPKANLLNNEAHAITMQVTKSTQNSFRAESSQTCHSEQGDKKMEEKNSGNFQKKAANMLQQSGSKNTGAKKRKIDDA
Outline: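 RECQ1T1 50 nM; forked duplex (20 bp + 30-nt ss tails) 200 nM, ATP 2 mM final; pH 8.0, 2 mM MgCl2, 2.5 ug/ml poly(dI-dC); 15 min compound preincubation; discontinuous kinetic read over 2 h at RT.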

[12] = molecular target: RecQ-like DNA helicase BLM (Homo sapiens) (UniProt P54132); test: qHTS Validation Assay for Inhibitors of Bloom's syndrome helicase (BLM) (AID 2364); settings: BLM helicase DNA unwinding, fluorescence, in vitro; series mostly up to 57.1 µM
Sequence of RecQ-like DNA helicase BLM (Homo sapiens) (P54132 whole entry, looked up): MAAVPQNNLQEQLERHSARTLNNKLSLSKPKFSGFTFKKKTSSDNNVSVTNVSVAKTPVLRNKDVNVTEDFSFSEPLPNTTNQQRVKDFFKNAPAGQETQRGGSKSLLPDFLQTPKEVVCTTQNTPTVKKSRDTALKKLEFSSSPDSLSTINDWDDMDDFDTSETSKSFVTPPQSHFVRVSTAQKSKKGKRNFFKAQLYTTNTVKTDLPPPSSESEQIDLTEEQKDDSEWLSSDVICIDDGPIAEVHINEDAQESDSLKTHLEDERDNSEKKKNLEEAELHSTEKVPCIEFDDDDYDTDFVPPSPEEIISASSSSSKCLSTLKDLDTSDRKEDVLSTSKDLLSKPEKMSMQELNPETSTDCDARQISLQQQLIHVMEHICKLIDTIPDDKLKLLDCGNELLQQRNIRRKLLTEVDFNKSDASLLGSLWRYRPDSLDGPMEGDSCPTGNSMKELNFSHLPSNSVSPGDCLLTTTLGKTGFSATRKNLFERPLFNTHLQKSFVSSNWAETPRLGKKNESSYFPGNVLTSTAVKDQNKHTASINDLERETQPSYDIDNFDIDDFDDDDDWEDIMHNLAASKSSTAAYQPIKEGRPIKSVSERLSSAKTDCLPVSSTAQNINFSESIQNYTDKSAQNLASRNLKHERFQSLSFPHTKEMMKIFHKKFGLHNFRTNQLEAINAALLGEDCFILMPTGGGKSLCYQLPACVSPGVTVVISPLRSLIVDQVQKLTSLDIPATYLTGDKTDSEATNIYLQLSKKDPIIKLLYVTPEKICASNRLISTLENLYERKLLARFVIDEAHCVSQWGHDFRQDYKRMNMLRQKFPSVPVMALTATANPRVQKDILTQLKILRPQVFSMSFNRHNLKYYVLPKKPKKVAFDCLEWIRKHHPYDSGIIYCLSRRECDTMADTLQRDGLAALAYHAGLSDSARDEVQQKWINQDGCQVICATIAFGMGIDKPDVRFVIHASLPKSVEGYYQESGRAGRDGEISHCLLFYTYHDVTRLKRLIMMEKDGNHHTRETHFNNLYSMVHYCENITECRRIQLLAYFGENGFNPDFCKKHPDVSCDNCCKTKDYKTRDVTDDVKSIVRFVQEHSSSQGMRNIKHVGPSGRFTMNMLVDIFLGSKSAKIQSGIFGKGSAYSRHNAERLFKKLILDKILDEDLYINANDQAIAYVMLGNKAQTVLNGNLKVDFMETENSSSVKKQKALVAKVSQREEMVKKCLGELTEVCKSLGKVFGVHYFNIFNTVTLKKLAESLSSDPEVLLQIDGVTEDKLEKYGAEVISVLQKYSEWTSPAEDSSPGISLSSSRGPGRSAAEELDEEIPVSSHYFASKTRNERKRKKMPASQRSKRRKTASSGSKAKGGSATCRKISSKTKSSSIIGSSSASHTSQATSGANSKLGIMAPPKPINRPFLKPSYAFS
Outline: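 Forked 20-bp duplex substrate (200 nM, TAMRA/BHQ-2) plus 2 mM ATP added after 15 min compound preincubation with 50 nM enzyme, pH 8.0, poly(dI-dC) 2.5 ug/ml. Strand separation followed by fluorescence (525/598 nm) over 2 h, normalized to enzyme-free and DMSO controls.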

[13] = Cytometric Cell-Based qHTS for Inhibitors of the mTORC1 Signaling Pathway in MEF (Tsc2-/-, p53-/-) Cells (AID 2660); settings: mTORC1 pathway cytometry; series mostly up to 38.3 µM;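 note: Tsc2 and p53 null MEFs carrying empty vector with compound for 24 h; percent of cells above a phospho-rpS6 to PI ratio cutoff in each well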
Outline: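 Readout: Alexa-488 phospho-rpS6 (Ser235/236) intensity divided by PI intensity, thresholded against 7.5 nM rapamycin wells and reported as % positive cells. PI cell count served as the viability measure. Compound exposure was 24 hrs at 37 degree Celsius.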

[14] = High Content Imaging Cell-Based qHTS for Inhibitors of the mTORC1 Signaling Pathway in MEF (Tsc2-/-, p53-/-) Cells (AID 2666); settings: series mostly up to 38.3 µM;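 note: percent of cells scored positive for phospho-rpS6 Ser235/236 immunostaining by imaging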
Outline: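 Tsc2-/-, p53-/- MEFs (empty-vector stable) grown in DMEM + 10% FBS were exposed to compounds for 24 hrs at 37 degree Celsius, fixed, and stained with Alexa-488 anti-phospho-rpS6 Ser235/236 plus Hoechst. Imaging gave the percentage of positive cells per well.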

[15] = High Content Imaging Cell-Based qHTS for Inhibitors of the mTORC1 Signaling Pathway in MEF Cells (AID 2667); settings: series mostly up to 38.3 µM; note: potency is the fitted concentration of half-maximal effect;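 for activity change, negative = inhibition: Tsc2-/- p53-/- MEFs stably re-expressing wild-type Tsc2 exposed 24 h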
Outline: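 Tsc2-/-, p53-/- MEFs stably re-expressing WT Tsc2, grown in DMEM + 10% FBS, were treated with compounds for 24 hrs at 37 degree Celsius, fixed, and stained with Alexa-488 phospho-rpS6 Ser235/236 antibody plus Hoechst; results given as % positive cells.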

[16] = Counterscreen for APE1 Inhibitors: Fluorescent Dye Displacement Validation Assay (AID 1707); settings: fluorescent dye displacement from DNA; series mostly up to 57.1 µM
Outline: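 Signal: ThO fluorescence (ex 480 nm/em 540 nm) on binding 50 nM dsDNA; displacement by test compound reduces it. Conditions: 250 nM dye, 50 mM Tris-HCl pH7.5, 2 mM MgCl2, 50mM NaCl, 0.01% Tween-20.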

[17] = qHTS for differential inhibitors of proliferation of Plasmodium falciparum line Dd2 (AID 1882); settings: Potency: Plasmodium falciparum Dd2 proliferation inhibition; series mostly up to 28.7 µM; note: nearly all actives have a fitted effect of over 65% in size; note: potency is the fitted concentration of half-maximal effect
Outline: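 SYBR Green DNA fluorescence (ex 485, em 535 nm) after overnight lysis quantifies parasite growth; compound exposure lasted 72 h at 37 C on infected red cells at 2.5% hematocrit, 0.3% parasitemia (final). Artemisinin 0.29 uM and vehicle wells define normalization.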

[18] = measured here: cell count channel max response
[19] = measured here: lipid channel max response

Nc1c2c(nc3ccccc13)CCCC2
activity change, negative = inhibition ([1]; at 25.7 µM (top of the series)): 0.95% (inactive)
activity change, negative = inhibition ([1]; at 57.5 µM (top of the series)): 2.49% (inactive)
max response [1, 18]: -0.801% and 25.5%
max response [1, 19]: -0.834% and 27.2%
Potency [2]: inactive
Potency [3]: inactive
Potency [4]: 10 µM (active)
Potency [5]: 10 µM (active)
Potency [6]: 8.91 µM (active)
Potency [7]: 10 µM (active)
Potency [8]: 5.62 µM (active)
Potency [9]: 12.6 µM (active)
Potency [10]: inactive
Potency [11]: inactive
Potency [12]: inactive
outcome [13]: inactive
Potency [14]: inactive
Potency [15]: inactive

CC(C)NCC(O)COc1ccc(CCOCC2CC2)cc1 (stereo unspecified)
activity change, negative = inhibition ([1]; at 57.5 µM (top of the series)): -2.88% (inactive)
max response [1, 18]: -16.9%
max response [1, 19]: -20.2%
Potency [2]: inactive
Potency [16]: inactive
Potency [3]: inactive
Potency [4]: 10 µM (active)
Potency [6]: inactive
Potency [7]: inactive
Potency [17]: inactive
Potency [8]: 7.08 µM (active)
Potency [9]: inactive
Potency [10]: inactive
Potency [11]: inactive
outcome [13]: inactive
Potency [14]: inactive
Potency [15]: inactive

CC(C)(Oc1ccc(C2CC2(Cl)Cl)cc1)C(=O)O (stereo unspecified)
activity change, negative = inhibition ([1]; at 57.5 µM (top of the series)): 1.98% (inactive)
max response [1, 18]: -18.9%
max response [1, 19]: -26.3%
Potency [2]: inactive
Potency [3]: inactive
Potency [4]: inactive
Potency [5]: inactive
Potency [6]: inactive
Potency [7]: inactive
Potency [17]: inactive
Potency [8]: inactive
Potency [9]: inactive
Potency [11]: inactive
outcome [13]: inactive
Potency [14]: inactive
Potency [15]: inactive

Nc1ccn([C@H]2CC[C@@H](CO)O2)c(=O)n1
activity change, negative = inhibition ([1]; at 57.5 µM (top of the series)): 0.404% (inactive) and -0.834% (inactive)
max response [1, 18]: -7.59% and -3.68%
max response [1, 19]: -4.32% and -4.82%
Potency [2]: inactive
Potency [16]: inactive
Potency [3]: inactive
Potency [4]: inactive
Potency [5]: inactive
Potency [6]: inactive
Potency [7]: inactive
Potency [17]: inactive
Potency [8]: inactive
Potency [9]: inactive
Potency [11]: inactive
outcome [13]: inactive
Potency [14]: inactive
Potency [15]: inactive

CNCCCC12CCC(c3ccccc31)c1ccccc12
activity change, negative = inhibition ([1]; at 25.7 µM (top of the series)): -2.57% (inactive)
activity change, negative = inhibition ([1]; at 57.5 µM (top of the series)): -1.14% (inactive) and 2.05% (inactive)
max response [1, 18]: -12.7% and 1.78% and 3.8%
max response [1, 19]: -13.9% and 1.75% and 6.48%
Potency [2]: inactive
Potency [3]: inactive
Potency [4]: 11.2 µM (active)
Potency [5]: 8.91 µM (active)
Potency [6]: 10 µM (active)
Potency [17]: 11.2 µM (active)
Potency [8]: 5.01 µM (active)
Potency [11]: inactive
Potency [12]: inactive
Potency [14]: inactive
Potency [15]: 0.521 µM (active)

C[C@](N)(Cc1ccc(O)c(O)c1)C(=O)O
activity change, negative = inhibition ([1]; at 57.5 µM (top of the series)): 1.88% (inactive)
max response [1, 18]: 48.1%
max response [1, 19]: 42%
Potency [2]: 7.94 µM (active)
Potency [16]: inactive
Potency [3]: inactive
Potency [4]: inactive
Potency [6]: inactive
Potency [7]: inactive
Potency [17]: inactive
Potency [9]: inactive
Potency [10]: inactive
Potency [11]: inactive

CN(C)CCC=C1c2ccccc2C=Cc2ccccc21
activity change, negative = inhibition ([1]; at 25.7 µM (top of the series)): -1.76% (inactive)
activity change, negative = inhibition ([1]; at 57.5 µM (top of the series)): 0.751% (inactive)
max response [1, 18]: -6.8% and 1.02%
max response [1, 19]: -7.37% and 4.03%
Potency [2]: 4.47 µM (active)
Potency [4]: 5.01 µM (active)
Potency [5]: 11.2 µM (active)
Potency [6]: 11.2 µM (active)
Potency [8]: 5.01 µM (active)
Potency [9]: 12.6 µM (active)
Potency [10]: inactive
Potency [11]: inactive
Potency [12]: inactive
outcome [13]: inactive
Potency [14]: inactive
